# Measured values: PubChem BioAssay AID504884 (Broad Institute, 2011)
# In all, about 360,000 compounds went through this assay and about 230 (0.064%) were called active. Cut-off read from the data, not from the text of the source: active = activity above about 50% (passing the limit was not always enough); inconclusive = no clear call, values can overlap the other calls. Many of the other results were omitted from the sample, so actives are more common in it than they were.
# Test system: DNA topoisomerase I (Yersinia pestis CO92)
# Test: Yersinia pestis topoisomerase I inhibitors, primary screen, biochemical, cleavage product accumulation, plate reader, single point (AID 504884)
# Details: Y. pestis Topo-I cleavage product accumulation, at 10 µM, active compounds read high
row,SMILES,activity
1,CC1CCCC(C)N1/N=C/c1ccccc1OC(F)F (stereo unspecified),-8.42% (inactive)
2,CCCC(C)C(=O)NCc1ccncc1 (stereo unspecified),3.84% (inactive)
3,CCC1C=C(c2ccccc2)C=CN=C1N(CC)CC (stereo unspecified),0.893% (inactive)
4,COc1cccc(N(CC(=O)NCCSc2ccccn2)S(C)(=O)=O)c1,-7.24% (inactive)
5,Cc1cccc(N2CCN(C(=O)COCc3cc(-c4ccc5c(c4)OCO5)on3)CC2)c1C,38.3% (inactive)
6,COc1ccc(CN2CCC(n3nccc3NC(=O)CCCc3ccccc3)CC2)cc1C,18.3% (inactive)
7,Cc1ccc(F)cc1S(=O)(=O)Nc1cccc(C(=O)N2CCCC(C(N)=O)C2)c1 (stereo unspecified),0.477% (inactive)
8,CCN(C(=O)c1ccc(Br)cc1)c1ccccc1,4.1% (inactive)
9,CC1Cc2cc(/C(O)=C3\C(=O)C(=O)N(Cc4cccnc4)C3c3ccccc3F)ccc2O1 (stereo unspecified),2.42% (inactive)
10,CCOc1ccc(S(=O)(=O)N2CCC(c3ccccc3)CC2)cc1C(=O)O,-7.32% (inactive)
11,CCOC(=O)c1nn(-c2cccc(C)c2)cc1C(=O)c1ccccc1,67.3% (active)
12,CSc1ccccc1NC(=O)COC(=O)CCCOc1ccc(C)cc1,71.8% (active)
13,CCN(CC(=O)Nc1cc(Cl)ccc1C)C(=O)CN1C(=O)NC2(CCCC2)C1=O,-11.4% (inactive)
14,CCOc1ccc(S(=O)(=O)N2CCCCC2)cc1NC(=O)CN1CCCC1c1cccs1 (stereo unspecified),9.92% (inactive)
15,Cc1cc(SCC(=O)NCCN2C(=O)CSC2=O)nc2ccccc12,2.72% (inactive)
16,CCC(=O)NC(Nc1cc(C)ccn1)(C(F)(F)F)C(F)(F)F,-7.52% (inactive)
17,CCc1cc(-c2n[nH]c(=S)n2CC(C)C)cs1,7.56% (inactive)
18,CCc1ccccc1NC(=O)CCOc1ccccc1,2.54% (inactive)
19,CCOC(=O)/C=C/C(=O)OCC(=O)NC(c1ccccc1)c1ccccc1,7.5% (inactive)
20,CN(Cc1ccc(F)cc1)C(=O)COc1ccc2ccccc2c1,27.3% (inactive)
21,O=C(NCc1ccc(F)cc1)c1cc(C2CCCCN2C(=O)c2cccs2)on1 (stereo unspecified),28.6% (inactive)
22,O=C(C[n+]1cc(-c2ccc(Cl)c(Cl)c2)n2c1CCC2)c1cccs1,5.58% (inactive)
23,CCCCCN(C(=O)CCC(=O)OCCOc1ccc(OC)cc1)c1c(N)n(CCCC)c(=O)[nH]c1=O,20.2% (inactive)

row,SMILES,activity
1,O=C(/C=C/c1cnc2ccccc2n1)NC1CCCCCC1,7.03% (inactive)
2,O=C(Nc1ccc(S(=O)(=O)N2CCCCC2)cc1)C1CC(=O)N(c2ccc(F)cc2)C1 (stereo unspecified),12.1% (inactive)
3,Cc1nc2c(ncn2-c2ccccc2)c(=O)n1NC(=O)CN1CCCC1,-2.1% (inactive)
4,CC(NC(=O)c1ccccc1C(=O)O)c1ccc(-n2ccnc2)cc1 (stereo unspecified),-18% (inactive)
5,Cc1nn(C)c(C)c1S(=O)(=O)N1CCC(CO)(Cc2ccc(Cl)cc2)CC1,4.97% (inactive)
6,O=C1NNC(c2ccccc2)=N/C1=C\c1ccc(Cl)cc1,-4.41% (inactive)
7,COc1cc([N+](=O)[O-])ccc1NC(=O)COC(=O)CCOc1ccc(C)cc1,-0.7% (inactive)
8,CC(=O)Nc1ccc(Nc2ncnc3c2nnn3Cc2ccccc2Cl)cc1,2.24% (inactive)
9,COC(=O)Nc1ccc(S(=O)(=O)N2CCN(CCN3C(=O)C4C5C=CC(C5)C4C3=O)CC2)cc1 (stereo unspecified),0.176% (inactive)
10,c1ccc(CC2CCN(c3nc4ccccc4n4cnnc34)CC2)cc1,27.5% (inactive)
11,CCN(CCN(C)C)C(=O)c1ccc2nc(C)c(N(C)C(=O)CCc3ccccc3)n2c1,0.0305% (inactive)
12,CC(C)CCNC(=O)C(C)N(C(=O)Cn1nnc(-c2ccc(F)cc2)n1)C1CCCC1 (stereo unspecified),21.2% (inactive)
13,Cc1ccc2c(C)c(C(=O)N3CCC(N4CCC(C(=O)NC5CC5)CC4)CC3)oc2c1,-3.85% (inactive)
14,COc1ccc(N(CC(=O)NC2CCCCC2)C(=O)CNC(=O)c2ccco2)c(OC)c1,18.1% (inactive)
15,CN(C)c1ccc(CNC2C3CC4CC(C3)CC2C4)cc1 (stereo unspecified),-0.886% (inactive)
16,COc1ccccc1-c1n[nH]c2c1[C@H](C)CC[C@H]2C(C)C,29.7% (inactive)
17,CCc1nc2c(OCCC3CCCCC3)cccn2c1N(C)C(=O)c1ccco1,31.3% (inactive)
18,Cc1ccccc1N1CC(C(=O)Nc2ccc(S(=O)(=O)N3CCCC3)cc2)CC1=O (stereo unspecified),10.6% (inactive)
19,COc1ccc(C(CCN(Cc2ccc(OC)c(OC)c2)C(=O)CCl)c2ccccc2)cc1 (stereo unspecified),12.3% (inactive)
20,COC(=O)[C@@H]1C[C@@]2(O)[C@H](O)[C@H](O)[C@H](O)C[C@H]2N1Cc1ccc(C(C)(C)C)cc1,1.65% (inactive)
21,CC(=O)c1ccc(NC(=O)C2CCCN2S(=O)(=O)c2cccs2)cc1 (stereo unspecified),-1.65% (inactive)
22,CN(C)C(=O)N=NC(=O)N(C)C,-8.5% (inactive)
23,Cc1ccc(S(=O)(=O)N2CCC(Oc3ccc(-n4cnnn4)cc3)CC2)cc1,9.39% (inactive)

row,SMILES,activity
1,COCCCNC(=O)C1CC(=O)N(CCc2ccc(F)cc2)C1 (stereo unspecified),-2.65% (inactive)
2,CCC1CCCCN1C(=O)CSc1nc2c(c(=O)n1C)SC(C)C2 (stereo unspecified),16.8% (inactive)
3,CC(C)CN(C(=O)Cn1c(=O)cnc2ccccc21)C1CCS(=O)(=O)C1 (stereo unspecified),1.02% (inactive)
4,O=C(CN1C(=O)COc2ccc(Cl)cc21)N1CCOCC1,2.5% (inactive)
5,CC(=O)c1ccccc1OCc1ccc(C(=O)c2ccccc2)cc1,55.1% (active)
6,CCCCCn1c(SCCC(C)C)nc2c1c(=O)[nH]c(=O)n2C,112% (active)
7,CCN(C(=O)COc1ccc(C(=O)c2ccccc2)cc1)c1ccccc1,51.2% (active)
8,C=C(C)CNc1cc(S(=O)(=O)N2CCOCC2)ccc1Oc1ccccc1,23% (inactive)
9,COc1ccc(N2CC(C)Cn3c2nc2c3c(=O)n(Cc3ccccc3F)c(=O)n2C)c(OC)c1 (stereo unspecified),14.8% (inactive)
10,Cc1cc(N2CCN(c3ccc(F)cc3)CC2)n2ncnc2n1,1.33% (inactive)
11,Cc1ccc2nc(-c3ccc(SCC(=O)Nc4cc(C)on4)nc3)[nH]c2c1,1.96% (inactive)
12,C[C@H]1CCC(=O)N([C@H](CSc2ccccc2)Cc2ccccc2)CC1,59.9% (active)
13,Cc1ccc2c(c1)C(c1ccccc1)N(C(=O)c1ccc(S(=O)(=O)N3CCOCC3)cc1)CC(=O)N2 (stereo unspecified),3.57% (inactive)
14,Cc1cc(C)nc(/N=C2\NC(=O)CC(C(=O)O)N2c2ccc(Cl)cc2Cl)n1 (stereo unspecified),-1.83% (inactive)
15,CS(=O)(=O)c1sc(C(=O)NC(=S)Nc2ccc(OC(F)(F)F)cc2)c2c1C=CCC2,6.39% (inactive)
16,C=C1c2cccc(OC)c2O[C@H](C(=O)OCC)[C@@H]1CCCCCC,39% (inactive)
17,CC(C)C(NC(=O)OCc1ccccc1)C(=O)OCC(=O)N1C(C)CCCC1C (stereo unspecified),15.6% (inactive)
18,Cc1cc(C(=O)O)c(S(C)(=O)=O)s1,-6.33% (inactive)
19,COc1ccc(-n2c(Cc3cccn3C)nnc2SCC(=O)Nc2cc(C)cc(C)c2)cc1,18.8% (inactive)
20,FC(F)(F)C1CCCN(c2nsc3ccccc23)C1 (stereo unspecified),4.11% (inactive)
21,Cc1ccc(S(=O)(=O)N2CCC(C(=O)NCCC3=CCCCC3)CC2)cc1C,51.1% (active)
22,Cc1ccc(CNC(=O)CCS(=O)(=O)c2ccc3c(c2)CC(C)N3C(=O)C2CC2)o1 (stereo unspecified),7.23% (inactive)
23,CCOc1ccccc1OCC(=O)Nc1ccccc1C(=O)NC1CC1,-3.16% (inactive)

row,SMILES,activity
1,CC(C)(C)N(Cc1ccccc1)C(=O)COC(=O)CCc1c[nH]c2ccccc12,1.59% (inactive)
2,C=CCN(C(=O)c1cc(C)cc(C)c1)C1(C(=O)Nc2ccccc2)CCN(C(C)C)CC1,-1.88% (inactive)
3,COc1ccc(S(=O)(=O)NCC2CCCN(C(=O)c3occc3C)C2)cc1 (stereo unspecified),0.202% (inactive)
4,COc1ccc(CN2CCNC(=O)C2CC(=O)NCc2cn[nH]c2-c2ccccc2)c(F)c1 (stereo unspecified),14.5% (inactive)
5,CCn1ncc(C2=NOC(C(=O)Nc3ccccc3C(=O)OC)C2)c1C (stereo unspecified),16.1% (inactive)
6,CC1(Oc2ccccc2-c2ccno2)CCN(Cc2ccc(-c3ccccc3)o2)C1 (stereo unspecified),24% (inactive)
7,COCC(C)n1c(C)cc(C(=O)COc2ccc(C)nc2[N+](=O)[O-])c1C (stereo unspecified),8.7% (inactive)
8,Cc1ccc(Cl)cc1NC(=O)C1CCN(S(C)(=O)=O)CC1,6.58% (inactive)
9,COc1ccccc1N1CC(C(=O)Nc2nnc(SCC(=O)NC(C)C)s2)CC1=O (stereo unspecified),6.4% (inactive)
10,NC(Cc1ccc(F)cc1)c1csc(Nc2nncc3ccccc23)n1 (stereo unspecified),-11.6% (inactive)
11,COc1ccc(CCNC(=O)C(=O)NCC2CCNCC2)cc1OC,0.788% (inactive)
12,O=C(Cc1ccccc1F)NC1CCSc2ccccc21 (stereo unspecified),5.76% (inactive)
13,N#Cc1cccc(NC(=O)CCC2CCCC2)c1,0.569% (inactive)
14,CCOc1ccc(NC(=O)CCC(=O)NNC(=O)NC2CCCCC2)cc1,-4.6% (inactive)
15,CC1CC(C)(C)n2c(O)c(N=NC(N)=S)c3cccc1c32 (stereo unspecified),-5.67% (inactive)
16,CCN1CCN(c2cc3nc(C)n(Cc4ccccc4)c(=O)c3cc2NC(=O)c2ccccc2F)CC1,23.4% (inactive)
17,Cc1cc2nc(C(F)(F)F)cc(-c3cccs3)n2n1,-15.7% (inactive)
18,CC(C)Oc1ccc(CN2CCC2(C)C(=O)NCc2ccc(C(F)(F)F)cc2)cc1 (stereo unspecified),15.8% (inactive)
19,Cc1ccc(N2C(=O)CC(NCc3ccc4c(c3)OCO4)C2=O)cc1Cl (stereo unspecified),4.73% (inactive)
20,COc1c(C)c2c(c(O)c1C/C=C(\C)CCC(=O)O)C(=O)OC2,5.68% (inactive)
21,CC(=O)c1nn(-c2ccc(C)cc2)cc1C(=O)c1cccc(Br)c1,8.28% (inactive)
22,Cc1ccc(-n2ncc3c(Nc4cccc(C(=O)O)c4)ncnc32)cc1,-7.17% (inactive)
